Source: the supplement of paper PMC10849652
About 8,800 targets were measured; listed, in parts, are those with a hit and a random draw of the rest. About 0.5% of all pairs of compound and target were hits. Values without a mark were called inactive.

Assays:
Experiment in all cases: log2 fold change, soluble protein after heating vs DMSO (PISA); higher = thermal stabilisation; K562 lysate, 10 uM; active = over 0.2 and 3.5 SD of the protein, either way, in both replicates (recomputed)
alvocidib = compound: CN1CC[C@H](c2c(O)cc(O)c3c(=O)cc(-c4ccccc4Cl)oc23)[C@H](O)C1 [alvocidib]
How it was run: (§1)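 Following dounce homogenisation of K562 pellets in PBS pH 7.4 with 1 mM MgCl2, crude extract at 1 mg/mL protein was incubated for 30 min with 10 μM compound. Aliquots were then heated for 3 min over 48°C-58°C and pooled, NP-40 was added to 0.5% at 4°C, and soluble protein was recovered as the supernatant at 21,000xg for 90 min. Channel-sum-equalised TMTpro 16plex LC-MS/MS quantified this protein. Each value, from duplicates, is a log-two fold change in thermal stability relative to solvent controls.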

Tubastatin A = compound: CN1CCc2c(c3ccccc3n2Cc2ccc(C(=O)NO)cc2)C1 [Tubastatin A]
How it was run: as §1

[1] = compound: CNC(=O)C1=CC=CC=C1NC2=NC(=NC=C2Cl)NC3=C(C=C(C=C3)N4CCOCC4)OC
How it was run: as §1

defactinib = compound: CNC(=O)c1ccc(Nc2ncc(C(F)(F)F)c(NCc3nccnc3N(C)S(C)(=O)=O)n2)cc1 [defactinib]
How it was run: as §1

[2] = compound: CNc1nc(-c2ccc3c(N)n[nH]c3c2)cc(N2C[C@@H](C(=O)NC3CCCCC3)CC[C@H]2C)n1
How it was run: as §1

encorafenib = compound: COC(=O)N[C@@H](C)CNc1nccc(-c2cn(C(C)C)nc2-c2cc(Cl)cc(NS(C)(=O)=O)c2F)n1 [encorafenib]
How it was run: as §1

[3] = compound: COC(=O)[C@H](CCSC)NC(=O)C1=C(C=C(C=C1)NC[C@H](CS)N)C2=CC=CC=C2
How it was run: as §1

alisertib = compound: COc1cc(Nc2ncc3c(n2)-c2ccc(Cl)cc2C(c2c(F)cccc2OC)=NC3)ccc1C(=O)O [alisertib]
How it was run: as §1

[4] = compound: COc1cc2nc(-c3cc(F)ccc3O)nc(N[C@@H]3CNC[C@H]3C(C)(C)O)c2cc1OC
How it was run: as §1

gefitinib = compound: COc1cc2ncnc(Nc3ccc(F)c(Cl)c3)c2cc1OCCCN1CCOCC1 [gefitinib]
How it was run: as §1

UniProt Q53GQ0, sequence (Q53GQ0 whole entry, looked up): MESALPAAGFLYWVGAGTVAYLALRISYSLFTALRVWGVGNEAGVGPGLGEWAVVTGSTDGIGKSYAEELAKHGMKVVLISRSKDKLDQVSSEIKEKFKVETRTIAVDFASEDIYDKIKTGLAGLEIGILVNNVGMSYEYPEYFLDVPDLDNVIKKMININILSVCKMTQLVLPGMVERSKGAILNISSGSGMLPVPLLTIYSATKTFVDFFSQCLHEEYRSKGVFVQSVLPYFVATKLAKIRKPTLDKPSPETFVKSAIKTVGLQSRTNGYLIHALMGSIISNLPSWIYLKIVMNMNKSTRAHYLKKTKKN
UniProt Q0VDF9, sequence (Q0VDF9 whole entry, looked up): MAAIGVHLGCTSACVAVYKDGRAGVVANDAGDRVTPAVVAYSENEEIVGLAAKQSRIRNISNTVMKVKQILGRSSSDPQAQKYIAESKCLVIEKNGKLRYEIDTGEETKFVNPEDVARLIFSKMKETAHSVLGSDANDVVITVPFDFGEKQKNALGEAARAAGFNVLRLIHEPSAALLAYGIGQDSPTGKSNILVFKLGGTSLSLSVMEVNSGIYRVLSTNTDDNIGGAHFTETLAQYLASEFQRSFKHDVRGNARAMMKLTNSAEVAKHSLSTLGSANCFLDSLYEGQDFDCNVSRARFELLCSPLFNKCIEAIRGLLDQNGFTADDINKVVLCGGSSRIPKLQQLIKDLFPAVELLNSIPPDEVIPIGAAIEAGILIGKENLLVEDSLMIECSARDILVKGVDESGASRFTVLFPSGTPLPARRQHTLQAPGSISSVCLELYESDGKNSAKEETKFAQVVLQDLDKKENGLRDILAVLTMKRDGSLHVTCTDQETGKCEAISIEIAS
UniProt Q13547, sequence (Q13547 whole entry, looked up): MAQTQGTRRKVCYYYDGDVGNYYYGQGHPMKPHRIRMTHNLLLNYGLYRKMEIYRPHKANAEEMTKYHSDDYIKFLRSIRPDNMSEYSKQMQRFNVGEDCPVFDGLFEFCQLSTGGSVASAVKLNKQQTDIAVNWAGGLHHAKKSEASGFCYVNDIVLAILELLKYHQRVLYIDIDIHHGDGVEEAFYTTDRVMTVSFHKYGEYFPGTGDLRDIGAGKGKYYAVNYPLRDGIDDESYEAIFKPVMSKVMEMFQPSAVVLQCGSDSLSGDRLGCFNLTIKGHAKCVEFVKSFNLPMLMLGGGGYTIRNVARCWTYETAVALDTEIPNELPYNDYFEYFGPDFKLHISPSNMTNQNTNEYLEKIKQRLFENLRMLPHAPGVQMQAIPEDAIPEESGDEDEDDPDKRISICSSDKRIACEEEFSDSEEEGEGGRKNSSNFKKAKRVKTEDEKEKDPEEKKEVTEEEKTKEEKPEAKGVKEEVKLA
UniProt Q58FG1, sequence (Q58FG1 whole entry, looked up): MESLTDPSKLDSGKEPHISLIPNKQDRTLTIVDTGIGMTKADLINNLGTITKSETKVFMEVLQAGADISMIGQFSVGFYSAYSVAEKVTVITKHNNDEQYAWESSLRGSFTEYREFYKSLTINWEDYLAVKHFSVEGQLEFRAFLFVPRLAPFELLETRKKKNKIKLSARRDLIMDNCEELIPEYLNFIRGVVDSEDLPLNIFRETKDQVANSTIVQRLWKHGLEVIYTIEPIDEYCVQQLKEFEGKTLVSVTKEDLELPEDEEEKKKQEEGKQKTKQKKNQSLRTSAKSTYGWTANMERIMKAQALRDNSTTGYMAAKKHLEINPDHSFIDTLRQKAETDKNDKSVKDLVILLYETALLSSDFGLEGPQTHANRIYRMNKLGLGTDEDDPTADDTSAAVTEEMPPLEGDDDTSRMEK
UniProt Q7Z4Q2, sequence (Q7Z4Q2 whole entry, looked up): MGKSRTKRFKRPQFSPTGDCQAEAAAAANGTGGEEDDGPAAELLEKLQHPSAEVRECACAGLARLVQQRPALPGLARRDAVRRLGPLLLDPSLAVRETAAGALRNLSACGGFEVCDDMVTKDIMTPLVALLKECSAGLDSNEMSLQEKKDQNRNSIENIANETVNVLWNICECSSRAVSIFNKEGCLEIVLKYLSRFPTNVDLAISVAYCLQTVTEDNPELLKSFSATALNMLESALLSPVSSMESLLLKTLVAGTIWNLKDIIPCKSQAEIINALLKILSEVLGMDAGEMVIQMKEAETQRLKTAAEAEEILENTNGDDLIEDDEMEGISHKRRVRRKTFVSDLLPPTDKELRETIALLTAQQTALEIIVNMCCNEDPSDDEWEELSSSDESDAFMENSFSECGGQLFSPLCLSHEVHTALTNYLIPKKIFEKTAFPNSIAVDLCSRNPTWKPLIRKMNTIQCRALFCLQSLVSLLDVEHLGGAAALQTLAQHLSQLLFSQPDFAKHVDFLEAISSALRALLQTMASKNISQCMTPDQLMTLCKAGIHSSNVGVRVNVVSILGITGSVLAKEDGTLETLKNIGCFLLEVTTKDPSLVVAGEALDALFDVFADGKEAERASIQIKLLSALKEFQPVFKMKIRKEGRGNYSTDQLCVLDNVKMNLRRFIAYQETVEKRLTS
UniProt Q8IY47, sequence (Q8IY47 whole entry, looked up): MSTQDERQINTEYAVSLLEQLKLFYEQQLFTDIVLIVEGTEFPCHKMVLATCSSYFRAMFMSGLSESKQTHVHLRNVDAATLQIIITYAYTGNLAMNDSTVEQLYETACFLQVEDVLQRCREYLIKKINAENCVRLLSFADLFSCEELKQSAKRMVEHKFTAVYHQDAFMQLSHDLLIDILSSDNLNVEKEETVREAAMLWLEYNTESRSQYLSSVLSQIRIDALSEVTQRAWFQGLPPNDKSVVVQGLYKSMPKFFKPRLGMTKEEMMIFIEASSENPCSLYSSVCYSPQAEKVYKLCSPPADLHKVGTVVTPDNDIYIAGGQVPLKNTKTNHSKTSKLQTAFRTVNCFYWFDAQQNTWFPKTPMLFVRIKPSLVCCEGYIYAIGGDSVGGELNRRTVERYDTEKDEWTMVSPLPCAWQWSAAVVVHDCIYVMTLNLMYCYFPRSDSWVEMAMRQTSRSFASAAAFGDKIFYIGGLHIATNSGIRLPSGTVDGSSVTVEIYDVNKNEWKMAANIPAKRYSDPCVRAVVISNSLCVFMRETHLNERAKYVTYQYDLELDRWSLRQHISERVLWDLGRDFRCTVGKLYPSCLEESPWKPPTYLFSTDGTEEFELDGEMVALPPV
UniProt Q01628, sequence (Q01628 whole entry, looked up): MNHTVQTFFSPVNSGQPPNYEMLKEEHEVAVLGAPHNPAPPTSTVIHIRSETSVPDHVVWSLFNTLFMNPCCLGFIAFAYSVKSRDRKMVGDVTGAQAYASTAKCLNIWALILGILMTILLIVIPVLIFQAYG
UniProt P36969, sequence (P36969 whole entry, looked up): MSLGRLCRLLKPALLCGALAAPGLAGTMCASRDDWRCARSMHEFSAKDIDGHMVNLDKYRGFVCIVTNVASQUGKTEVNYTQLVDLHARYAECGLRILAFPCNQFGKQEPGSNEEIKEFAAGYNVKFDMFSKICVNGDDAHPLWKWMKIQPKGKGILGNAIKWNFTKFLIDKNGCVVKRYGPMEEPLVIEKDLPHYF
UniProt Q9BUE6, sequence (Q9BUE6 whole entry, looked up): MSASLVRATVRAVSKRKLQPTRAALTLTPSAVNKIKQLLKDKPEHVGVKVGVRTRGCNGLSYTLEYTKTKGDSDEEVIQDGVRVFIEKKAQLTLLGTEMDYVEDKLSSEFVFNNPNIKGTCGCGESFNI
UniProt P26583, sequence (P26583 whole entry, looked up): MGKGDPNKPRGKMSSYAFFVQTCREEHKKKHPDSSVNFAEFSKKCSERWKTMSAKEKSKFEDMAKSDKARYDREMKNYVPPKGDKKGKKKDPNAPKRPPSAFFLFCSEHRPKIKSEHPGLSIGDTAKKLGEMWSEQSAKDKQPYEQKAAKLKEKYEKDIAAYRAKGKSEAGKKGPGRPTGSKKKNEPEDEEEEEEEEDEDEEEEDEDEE
UniProt Q9H9Y4, sequence (Q9H9Y4 whole entry, looked up): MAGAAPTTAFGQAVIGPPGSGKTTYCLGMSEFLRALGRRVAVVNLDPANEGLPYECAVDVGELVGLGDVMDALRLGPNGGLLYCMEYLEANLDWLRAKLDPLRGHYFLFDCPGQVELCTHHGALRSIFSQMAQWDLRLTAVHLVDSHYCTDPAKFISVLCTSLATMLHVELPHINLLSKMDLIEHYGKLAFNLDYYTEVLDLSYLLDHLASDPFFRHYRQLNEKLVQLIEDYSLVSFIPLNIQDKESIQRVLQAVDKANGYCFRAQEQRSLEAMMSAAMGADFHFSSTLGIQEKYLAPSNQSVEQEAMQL
UniProt P55084, sequence (P55084 whole entry, looked up): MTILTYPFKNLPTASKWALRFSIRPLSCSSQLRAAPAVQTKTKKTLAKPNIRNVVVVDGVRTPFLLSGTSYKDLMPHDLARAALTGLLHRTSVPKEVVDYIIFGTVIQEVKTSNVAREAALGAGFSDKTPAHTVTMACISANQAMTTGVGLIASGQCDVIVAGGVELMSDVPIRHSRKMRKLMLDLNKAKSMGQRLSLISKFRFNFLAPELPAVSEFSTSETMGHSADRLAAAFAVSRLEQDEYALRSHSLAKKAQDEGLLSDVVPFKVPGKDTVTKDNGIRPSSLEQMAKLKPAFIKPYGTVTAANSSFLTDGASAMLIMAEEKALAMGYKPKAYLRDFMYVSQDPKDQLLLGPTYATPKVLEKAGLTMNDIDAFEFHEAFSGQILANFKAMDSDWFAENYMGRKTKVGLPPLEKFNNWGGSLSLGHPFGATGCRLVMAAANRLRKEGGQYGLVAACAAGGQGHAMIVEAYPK
UniProt Q99871, sequence (Q99871 whole entry, looked up): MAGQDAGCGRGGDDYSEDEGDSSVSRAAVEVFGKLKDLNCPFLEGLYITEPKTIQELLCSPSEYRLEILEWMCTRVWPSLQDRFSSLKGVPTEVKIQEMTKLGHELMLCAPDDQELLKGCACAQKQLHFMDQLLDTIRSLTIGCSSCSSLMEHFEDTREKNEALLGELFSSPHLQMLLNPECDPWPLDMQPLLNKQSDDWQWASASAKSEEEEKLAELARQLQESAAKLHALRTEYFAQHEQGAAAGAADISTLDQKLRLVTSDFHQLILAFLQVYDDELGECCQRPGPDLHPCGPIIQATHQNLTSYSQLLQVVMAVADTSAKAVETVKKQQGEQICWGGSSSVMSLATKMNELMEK

Target | log2 fold change (alvocidib) | log2 fold change (Tubastatin A) | log2 fold change [1] | log2 fold change (defactinib) | log2 fold change [2] | log2 fold change (encorafenib) | log2 fold change [3] | log2 fold change (alisertib) | log2 fold change [4] | log2 fold change (gefitinib)
HDAC1 (UniProt Q13547) | 0.003 | -0.027 | -0.015 | 0.014 | -0.012 | 0.006 | 0.04 | 0.017 | -0.031 | 0.004
GSTM4 (UniProt Q03013) | 0.006 | -0.012 | 0.029 | 0.006 | 0.077 | -0.117 | 0.095 | 0.03 | 0.002 | 0.075
GRB10 (UniProt Q13322) | -0.061 | -0.226 | 0.015 | 0.003 | 0.02 | 0.065 | 0.01 | 0 | -0.02 | -0.043
KARS1 (UniProt Q15046) | 0.027 | -0.01 | -0.037 | 0 | -0.035 | -0.028 | 0.379 (active) | 0.012 | -0.011 | -0.022
HSD17B12 (UniProt Q53GQ0) | 0.012 | -0.089 | -0.11 | -0.021 | -0.046 | -0.016 | 0.035 | 0.022 | 0.009 | -0.131
HSPA14 (UniProt Q0VDF9) | 0.001 | -0.081 | 0.01 | 0.012 | -0.011 | -0.004 | 0.153 | 0.028 | 0 | 0.02
HADHB (UniProt P55084) | -0.046 | 0.033 | 0.081 | -0.065 | -0.03 | -0.058 | 0.072 | -0.019 | -0.019 | 0.022
HMGCS1 (UniProt Q01581) | 0.021 | -0.073 | 0.004 | -0.011 | 0.006 | -0.021 | 0.078 | 0.012 | -0.002 | 0.013
IFITM3 (UniProt Q01628) | -0.001 | -0.329 | 0.01 | 0.118 | 0.042 | 0.043 | -0.142 | 0.109 | -0.137 | 0.291
GLB1 (UniProt P16278) | -0.042 | -0.032 | 0.005 | 0.006 | 0.055 | -0.036 | 0.327 (active) | 0.022 | 0.007 | -0.015
HEATR3 (UniProt Q7Z4Q2) | 0.007 | -0.129 | 0.02 | 0.012 | 0 | 0.014 | 0.116 | 0.018 | -0.046 | 0.003
IARS (UniProt P41252) | 0.006 | -0.134 | 0.01 | 0.02 | -0.03 | 0 | 0.134 | 0.02 | 0.008 | -0.021
HAUS8 (UniProt Q9BT25) | 0.067 | -0.173 | -0.012 | -0.06 | 0.064 | 0.063 | -0.004 | -0.063 | -0.075 | -0.031
HSP90AA4P (UniProt Q58FG1) | -0.228 | 0.052 | -0.081 | -0.213 | -0.046 | -0.022 | 0.123 | -0.012 | 0.068 | 0.042
HIST2H2AA3 (UniProt Q6FI13) | 0.202 | 0.092 | -0.002 | -0.032 | 0.277 | -0.027 | 0.086 | -0.097 | -0.027 | -0.086
GLYR1 (UniProt Q49A26) | 0.013 | -0.007 | -0.046 | -0.084 | -0.078 | -0.001 | 0.074 | -0.011 | -0.046 | -0.093
GORASP1 (UniProt Q9BQQ3) | -0.052 | -0.035 | 0.018 | 0.008 | -0.071 | 0.108 | -0.009 | -0.037 | 0.076 | 0.016
GON4L (UniProt Q3T8J9) | 0.019 | -0.114 | 0.028 | -0.001 | 0.007 | 0.092 | 0.107 | -0.015 | -0.027 | -0.074
GSTCD (UniProt Q8NEC7) | 0.03 | -0.13 | 0.055 | -0.002 | -0.013 | 0.052 | 0.138 | -0.068 | 0.002 | 0
HMGB2 (UniProt P26583) | 0.134 | 0.027 | 0.023 | 0.003 | 0.016 | -0.006 | -0.081 | -0.044 | -0.022 | -0.028
GPX4 (UniProt P36969) | 0.031 | -0.099 | -0.006 | 0.048 | -0.051 | 0.004 | -0.023 | 0.041 | 0 | 0.016
HSPA8 (UniProt P11142) | 0.005 | 0.056 | -0.036 | -0.003 | -0.019 | -0.004 | 0.009 | 0.002 | -0.004 | 0.008
IMMT (UniProt C9J406) | -0.027 | -0.076 | -0.162 | 0.075 | 0.008 | -0.085 | -0.166 | -0.031 | -0.073 | -0.052
GSTM2 (UniProt P28161) | 0.079 | 0.045 | 0.009 | 0.036 | -0.016 | -0.024 | 0.068 | 0.01 | -0.015 | 0.034
ISCA1 isoform 2 (UniProt Q9BUE6) | 0.103 | 0.023 | 0.037 | 0.092 | 0.071 | -0.034 | -0.003 | -0.286 | 0.075 | -0.025
HSD17B10 (UniProt Q99714) | -0.02 | -0.077 | 0.004 | -0.029 | 0.05 | -0.035 | 0.141 | 0.013 | -0.009 | -0.021
GPN2 (UniProt Q9H9Y4) | -0.034 | -0.027 | -0.004 | 0.112 | -0.007 | 0.19 | -0.038 | 0.008 | -0.038 | -0.001
ILKAP (UniProt Q9H0C8) | 0.056 | -0.067 | 0 | 0.03 | -0.028 | -0.002 | 0.017 | 0.067 | -0.006 | 0.005
KBTBD2 (UniProt Q8IY47) | -0.073 | 0.167 | -0.009 | -0.013 | -0.036 | 0.018 | -0.362 (active) | -0.053 | -0.01 | 0.028
HAUS7 isoform 2 (UniProt Q99871) | 0.001 | -0.128 | 0.021 | -0.045 | -0.021 | 0.024 | 0.099 | 0.031 | -0.135 | -0.043
